Bioassay records deposited in PubChem BioAssay by National Center for Advancing Translational Sciences (NCATS).
Most compounds without a hit are left out; they make up all but 2.2% or so of the library.
FMDV antiviral = antivirals against foot and mouth disease virus; FMDV antiviral cell-based qHTS; Potency, µM (highest dose often 57.9 µM), usual class: inhibitors; 410,000 compounds, 1.2% hits; AID 1159524; calls by dose curve; tested in HEK293T cells; also: read-out not given here; nearly all actives have a fitted effect of over 45% in size
Giardia FBPA inh = Giardia lamblia aldolase inhibition; A8B2U2; purified Giardia FBPA; Potency, µM (highest dose often 59.6 µM), actives largely listed as inhibitors; 290,000 compounds, 0.71% hits; active = well fitted inhibition curve with a large enough effect; inconclusive = small, poorly fitted or top-dose-only effect, or effect the other way; also: nearly all actives have a fitted effect of over 55% in size
Target sequence (A8B2U2 whole entry, looked up): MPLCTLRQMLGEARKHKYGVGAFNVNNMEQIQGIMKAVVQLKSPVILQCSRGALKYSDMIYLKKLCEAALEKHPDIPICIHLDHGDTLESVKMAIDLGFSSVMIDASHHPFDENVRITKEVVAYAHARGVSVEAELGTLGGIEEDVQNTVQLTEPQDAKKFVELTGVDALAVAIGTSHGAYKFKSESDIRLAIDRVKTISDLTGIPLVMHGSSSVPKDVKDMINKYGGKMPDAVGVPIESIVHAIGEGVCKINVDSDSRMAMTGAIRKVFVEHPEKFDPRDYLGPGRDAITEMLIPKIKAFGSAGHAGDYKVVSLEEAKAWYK
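Giardia FBPA (40 nM reagent) was preincubated 10 min at RT with compound (up to 57.5 uM final), then substrate plus GAPDH/TPI/NAD/arsenate coupling system with diaphorase/resazurin was added; resorufin fluorescence (525/598 nm) was read after 20 min.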
Vaccinia mCherry = vaccinia inhibition (mCherry reporter); Vaccinia virus mCherry reporter infection, fluorescence; Potency, µM (top dose mostly 36.5 µM), usual class: inhibitors; 310,000 compounds, 0.63% hits; calls by dose curve; tested in A549 cells; also: nearly all actives have a fitted effect of over 35% in size
VACV Venus inh = inhibitors of vaccinia virus (Venus reporter); Vaccinia virus Venus reporter expression, fluorescence; AID 720580; 330,000 compounds, 0.46% hits; Potency, µM (titrated, usually from 36.5 µM), actives largely listed as inhibitors; calls by dose curve; tested in A549 cells; also: nearly all actives have a fitted effect of over 30% in size
Each line names hits and unclear results; the compound was inactive in the other large screens.

NCCCN(Cc1ccc(Cl)cc1)c1ccc(Br)cn1	none (no result: FMDV antiviral, Giardia FBPA inh)
CC(=O)Nc1ccc(NC(=O)C2CCC(N3C(=O)C4C5C=CC(C6CC56)C4C3=O)CC2)cc1 (stereo not drawn)	none (no result: Vaccinia mCherry, VACV Venus inh)
CCOC(=O)C1Oc2ccccc2C(c2ccccc2)=C1C(C)=O (stereo not drawn)	none (no result: FMDV antiviral, Vaccinia mCherry, VACV Venus inh)
NCC(O)c1cc(O)c(O)cc1F (stereo not drawn)	Giardia FBPA inh 5.6µM
Oc1[nH]c2ccc(Br)cc2c1N=NC(=S)N1CCOCC1	FMDV antiviral 3.2µM, Giardia FBPA inh inconclusive (no result: Vaccinia mCherry, VACV Venus inh)
COc1cc(CCC(=O)Nc2ccc(C)c(S(=O)(=O)N3CCCCCC3)c2)cc(OC)c1OC	FMDV antiviral 17.8µM, Vaccinia mCherry inconclusive (no result: Giardia FBPA inh)
CCN(CC)c1nc(-c2ccccc2)nc2ccccc12	FMDV antiviral inconclusive, Giardia FBPA inh inconclusive
CC(C)c1ccc(C2Sc3ccccc3NC3=C2C(=O)c2ccccc23)cc1 (stereo not drawn)	FMDV antiviral 7.9µM (no result: Giardia FBPA inh)
Cc1cc(C)nc(/N=C(\N)Nc2ccc(OCCC(C)C)cc2)n1	FMDV antiviral 8.9µM, Vaccinia mCherry inconclusive, VACV Venus inh inconclusive
COc1cc(C(=O)N/N=C/c2ccc(OC(=O)c3cccc(C)c3)cc2)ccc1O	FMDV antiviral 35.5µM
COc1ccccc1N(CC(=O)NCCSCc1ccccc1)S(=O)(=O)c1ccc(C)cc1	FMDV antiviral 35µM, Vaccinia mCherry inconclusive, VACV Venus inh inconclusive
CCc1cccc(CC)c1N(COC)C(=O)Cn1c(C)nc2ccccc21	FMDV antiviral 10µM (no result: Giardia FBPA inh)
O=C(C1CCCN(S(=O)(=O)c2cccc3nsnc23)C1)N1CCN(c2cccc(Cl)c2)CC1 (stereo not drawn)	FMDV antiviral 11µM, Vaccinia mCherry inconclusive (no result: Giardia FBPA inh)
CN(C)CC(C)(O)c1ccc2c(c1)CN(Cc1cnn(-c3ccccc3)c1)CCO2 (stereo not drawn)	none (no result: Giardia FBPA inh)
Cc1sc2ccccc2[n+]1C	none (no result: FMDV antiviral, Giardia FBPA inh)
C(=C\c1c[nH]c2ccccc12)/c1ccnc2ccccc12	Vaccinia mCherry inconclusive (no result: FMDV antiviral, Giardia FBPA inh)
Cc1cccc(N2CCN(c3ncnc4c3cnn4-c3ccc(Cl)cc3)CC2C)c1 (stereo not drawn)	FMDV antiviral 32µM (no result: Giardia FBPA inh)
c1ccc(-c2ccncc2)cc1	none (no result: Giardia FBPA inh)
C=CCOC[C@@H]1CN2[C@H](c3ccc(Br)cc3)[C@@H](C)CC[C@H]2C(=O)O1	none (no result: FMDV antiviral, Vaccinia mCherry, VACV Venus inh)
Oc1c(C(c2ccc(Cl)cc2)N2CCCC2)cc(Cl)c2cccnc12 (stereo not drawn)	Giardia FBPA inh inconclusive, Vaccinia mCherry 13µM, VACV Venus inh inconclusive
COc1ccc2oc(=O)cc(CN3CCN(c4ccc(F)cc4)CC3)c2c1	FMDV antiviral inconclusive (no result: Giardia FBPA inh)
COc1ccc(CCNC(=O)c2ccc3c(c2)OCCO3)cc1	none
COc1ccc(CCN)cc1OC	none
O=C1NC(=S)NC(=O)C1=Cc1cccc2cc3ccccc3cc12	FMDV antiviral 10µM, Giardia FBPA inh inconclusive, Vaccinia mCherry inconclusive, VACV Venus inh 11µM
O=C(NCc1ccc2c(c1)OCO2)c1ccccc1Cl	none (no result: Giardia FBPA inh)
COc1ccc(CN2Cc3cnnn3-c3ccccc3C2C#N)cc1 (stereo not drawn)	FMDV antiviral 25µM, Vaccinia mCherry inconclusive (no result: Giardia FBPA inh)
COc1ccccc1CNS(=O)(=O)c1cc(CN2C(=O)c3cccnc3C2=O)ccc1OC	none (no result: Vaccinia mCherry, VACV Venus inh)
CCCCCCCCCC[n+]1cccc(Br)c1	VACV Venus inh inconclusive (no result: FMDV antiviral, Giardia FBPA inh)
CCCCCOc1ccc(C(=O)C(c2ccccc2)N2CCOCC2)cc1 (stereo not drawn)	FMDV antiviral inconclusive
O=C(NCCc1ccccn1)C1CC12CCN(C(=O)c1ccc(F)cc1Cl)CC2 (stereo not drawn)	none (no result: Giardia FBPA inh)
CCCCOc1ccccc1NC(=O)Cn1c(-c2nonc2N)nc2ccccc21	Vaccinia mCherry 4µM, VACV Venus inh inconclusive
COc1ccc(C2CC(=O)N3CN(c4ccc(C)c(Cl)c4)CSC3=C2C#N)cc1OC (stereo not drawn)	Giardia FBPA inh 5µM
COc1ccc(NS(=O)(=O)c2c(F)cccc2F)cc1S(=O)(=O)N1CCOCC1	none (no result: Giardia FBPA inh)
CCN(CCO)c1ccc(Nc2cc(-c3ccc(-c4ccccc4)cc3)ncn2)cc1	Vaccinia mCherry 31.6µM (no result: Giardia FBPA inh)
O=C(CCCc1ccccc1)c1ccc2c(c1)OCCO2	FMDV antiviral 7.94µM
N#CC(C#N)=C1c2cc(S(N)(=O)=O)ccc2-c2ccc(S(N)(=O)=O)cc21	FMDV antiviral 25.1µM, Giardia FBPA inh inconclusive (no result: Vaccinia mCherry, VACV Venus inh)
O=S(=O)(NCc1nnc2n1CCN(Cc1ccccc1Cl)CC2)c1ccccc1	none (no result: Giardia FBPA inh)
O=c1oc2ccccc2cc1-c1csc(Nc2nc3c(F)cccc3s2)n1	FMDV antiviral 7.08µM
COc1cccc(/C=C/c2cnc3ccccc3n2)c1OC	none (no result: FMDV antiviral, Giardia FBPA inh)
O=c1[nH]c(CN2CCN(S(=O)(=O)/C=C/c3ccccc3)CC2)nc2cc(Cl)ccc12	Vaccinia mCherry inconclusive, VACV Venus inh 11µM
CCNc1nc(N2CCCN(C)CC2)nc2cc(OC)c(OC)cc12	Vaccinia mCherry inconclusive (no result: FMDV antiviral, Giardia FBPA inh)
CNC[C@@H](CC1CCCCC1)NC[C@H](CC(C)C)NCCc1cccc(C(F)(F)F)c1	FMDV antiviral inconclusive, Vaccinia mCherry 14µM, VACV Venus inh inconclusive
COc1cc(-c2nnc(NC(=O)CS(=O)(=O)c3ccc(F)cc3)o2)cc(OC)c1OC	none (no result: Giardia FBPA inh)
COc1ccc(C(=O)c2ccccc2)c2c(O)ccc(C(=O)c3ccccc3)c12	FMDV antiviral 13µM, VACV Venus inh inconclusive (no result: Vaccinia mCherry)
CC1=C(O)C(=O)C=C2C1=CC=C1C2(C)CCC2(C)C3CC(C)(C(=O)O)CCC3(C)CCC12C (stereo not drawn)	Vaccinia mCherry 22.4µM, VACV Venus inh 10µM (no result: Giardia FBPA inh)
COc1ccc(CCNc2nc(C)nc3c2oc2ccccc23)cc1OC	FMDV antiviral 18µM, VACV Venus inh inconclusive (no result: Vaccinia mCherry)
O=C(NCc1ccc2c(c1)OCO2)c1nc(S(=O)(=O)Cc2ccccc2F)ncc1Cl	FMDV antiviral 22µM (no result: Vaccinia mCherry, VACV Venus inh)
Cc1ccc(-n2ncc3c(N4CCCC4)ncnc32)c(C)c1	none (no result: Vaccinia mCherry, VACV Venus inh)
Cc1ccccc1CN1[C@@H](Cc2ccccc2)COCCS1(=O)=O	none (no result: Giardia FBPA inh)
COc1cc(CN2CCCC(n3cc(C(=O)N4CCCC4)nn3)C2)cc(OC)c1 (stereo not drawn)	none (no result: Giardia FBPA inh)
CCCCN1CCc2c(c3ccccc3n2Cc2ccccc2)C1	none (no result: Vaccinia mCherry, VACV Venus inh)
COc1ccccc1Cn1c(=S)[nH]c2cc(C(=O)NCC3CCCO3)ccc2c1=O (stereo not drawn)	FMDV antiviral 25µM
O=C(CCC1N=C2c3ccccc3N=C(SCc3cccc(Cl)c3)N2C1=O)N1CCN(c2ccccc2)CC1 (stereo not drawn)	FMDV antiviral inconclusive, Vaccinia mCherry 8.91µM, VACV Venus inh inconclusive (no result: Giardia FBPA inh)
Cc1nn(C)cc1C(=O)Nc1cc(Oc2ccc(Cl)cc2)cc([N+](=O)[O-])c1	none (no result: Vaccinia mCherry, VACV Venus inh)
CCOC(=O)C1(CC2CCCCO2)CCN(Cc2cc3ccccc3[nH]2)CC1 (stereo not drawn)	Vaccinia mCherry 2.5µM, VACV Venus inh inconclusive
Cc1nc(NCc2ccccc2)c2nc(-c3ccccc3)n(CC3CCN(C)CC3)c2n1	none (no result: FMDV antiviral, Vaccinia mCherry, VACV Venus inh)
CCc1ccccc1NC(=O)Cn1c(-c2nonc2N)nc2ccccc21	none (no result: Giardia FBPA inh)
